High-throughput results as filed in PubChem BioAssay.
FECH inh: blocks human mitochondrial ferrochelatase activity; purified FECH, Ni-mesoporphyrin absorbance 550 nm; calls only at 10 µM (by protocol); 20,000 tested, 3.3% active; AID 1671448;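 active = enzyme reaction rate more than 3 SD below the solvent-only control wells on the same plate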;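 note: lower slope than DMSO wells means FECH inhibition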
Target sequence (P22830 whole entry, looked up): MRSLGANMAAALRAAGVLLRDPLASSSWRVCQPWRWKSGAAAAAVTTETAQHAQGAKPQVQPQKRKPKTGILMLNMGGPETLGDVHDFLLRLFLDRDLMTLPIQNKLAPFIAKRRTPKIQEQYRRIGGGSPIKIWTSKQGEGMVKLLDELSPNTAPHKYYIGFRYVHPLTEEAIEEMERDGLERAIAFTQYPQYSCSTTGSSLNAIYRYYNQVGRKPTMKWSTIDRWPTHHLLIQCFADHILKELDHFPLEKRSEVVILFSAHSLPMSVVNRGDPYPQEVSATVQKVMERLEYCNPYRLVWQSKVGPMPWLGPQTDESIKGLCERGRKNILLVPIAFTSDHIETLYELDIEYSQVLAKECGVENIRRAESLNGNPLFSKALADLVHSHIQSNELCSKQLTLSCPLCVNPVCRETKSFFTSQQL
An asterisk follows results filed as active; i = inactive; + = active, no number. Many of the other results were omitted from the sample, so hits are more common in it than they were.

SMILES	FECH inh
CCOC(=O)c1c(NC(=O)c2cccs2)sc2c1CCN(C(C)C)C2	i
CC(C)n1cnc2nc(CSc3ccccc3NC(=O)c3ccc(F)c(Cl)c3)cc(=O)n21	i
COc1cc(NC(=O)CN2CCCN(Cc3ccc(C)cc3)S2(=O)=O)cc(OC)c1	i
Cc1ccc(CN2CCCN(Cc3ccc(F)cc3Cl)S2(=O)=O)cc1	i
CCCNC(=O)Cn1c(=O)n(Cc2ccc(C(=O)NC)cc2)c(=O)c2cc(OC)c(OC)cc21	i
C=CCn1cc(CNCCNC(C)=O)c(C)n1	i
COc1cccc(C2c3nc[nH]c3CCN2Cc2cc(C(C)(C)C)n[nH]2)c1 (centres undefined)	i
CCCC(C)CN1CCC(n2cc(-c3ccccc3)nn2)CC1 (centres undefined)	i
O=S(=O)(NCc1ccccc1)NCc1csc(N2CCCC2)n1	i
Cc1nn(CC(=O)N2CCCC(c3ccn[nH]3)C2)c(=O)c2ccccc12 (centres undefined)	i
CC(C)C(=O)Nc1nc2n(n1)C(c1ccc(Cl)cc1)C=C(c1ccccc1)N2 (centres undefined)	i
CCOc1ccc(-c2nc(SCC(=O)NC(C)CCc3ccccc3)n3[nH]c(=O)cc3n2)cc1 (centres undefined)	i
COc1cccc(-c2cc(N3CCN(S(=O)(=O)c4ccc(OC)c(Cl)c4)CC3)ncn2)c1	i
Cc1cc(Nc2ccc(OC(=O)c3ccncc3)cc2)n2nc(-c3cccnc3)nc2n1	i
CCn1ccnc1-c1c(-c2ccccc2)ncn1CCN1CCCCC1CO (centres undefined)	i
CCOC(=O)c1cc2ccsc2n1CC(=O)N(CC)c1ccccc1	+
CCC(C)NC(=O)c1nc(N2CCCC2)c2oc3ccccc3c2n1 (centres undefined)	i
CCCC(=O)Nc1nc2n(n1)C(c1ccccc1Cl)C=C(c1ccc(Cl)cc1)N2 (centres undefined)	+
CCc1nc(OCC(=O)NCc2cccc(OC)c2)c2c(-c3ccc(F)cc3)noc2n1	+
COc1ccccc1-n1cc(C(=O)NCCc2cnc[nH]2)cn1	i
Cc1ccc(S(=O)(=O)N(Cc2ccccc2C)c2nc3nc(C)cc(C)n3n2)cc1	+
O=C1CCCCCN1Cc1nc(C2(c3ccc(F)cc3)CCOC2)no1 (centres undefined)	i
Cc1cccc(OCCN2CCCCC2CO)c1C (centres undefined)	+
CN1CCN(C(=O)c2cc3n(n2)CCN(Cc2c[nH]c4ccc(F)cc24)C3)CC1	i
CCc1ccc(S(=O)(=O)N2CCN(Cc3nc4cccnc4n3-c3ccc(C)cc3)CC2)cc1	i
SMILES	FECH inh
CC1(C)CNC(=O)c2nc(-c3ccncc3)[nH]c2C1	i
Cc1nc(S(=O)(=O)N(CCc2ccccc2)C2CCN(C)CC2)cn1C	i
O=C(NCCc1nnc2n1CCNCC2)c1cc2ccccc2[nH]1	i
COc1ccc(Nc2nc(N3CCCCC3)nc3c2cnn3-c2ccccc2)cc1	i
CCC1=NOC(CNCc2cnc(-c3ccccc3C)s2)C1 (centres undefined)	i
CN1CCN(C(=O)c2ccc3oc(=O)n(Cc4ccccc4)c3c2)CC1	i
Cc1cccc(NCc2cc(=O)n3[nH]c(-c4ccc(C(C)(C)C)cc4)nc3n2)c1C	i
O=C1CN(C(=O)CN2c3ccc(Br)cc3-c3ccccc3S2(=O)=O)c2ccccc2N1	i
Cc1cc(N2CCCC2)nc(Nc2ccc(NC(=O)C3CCCC3)cc2)n1	i
Cc1ccccc1CC(=O)N1CC(c2ccccn2)C1	i
CN(CCc1ccccn1)c1ncccc1CNC(=O)c1cnn2cccnc12	i
CC(C)C(NC(=O)c1ccco1)C(=O)N1CCC(c2nc(-c3ccccc3)no2)CC1 (centres undefined)	i
CCCCN1C(=O)CN(Cc2cccc(C)c2)S(=O)(=O)c2ccccc21	i
Cc1ccc(C(C)NC(=O)CN2CCC(OCc3cccnc3)CC2)cc1 (centres undefined)	i
Cc1cc(C)cc(-n2c(CN3CCN(S(=O)(=O)c4cccc5nsnc45)CC3)nc3cccnc32)c1	+
Cn1c(=O)n(Cc2ccc(F)cc2)c(=O)c2cnc(-c3ccncc3)nc21	i
Cc1c(CN(C)Cc2c(-c3ccccc3)nc3ccccn23)cnn1C	i
CCc1c(C)nc2ncnn2c1Sc1ccc(NC(=O)Nc2ccc(C)c(C)c2)cc1	i
Cc1[nH]c2ccccc2c1CC(=O)NCc1nnc(-c2ccccc2)o1	i
CC(C)c1cc(C2CCN(C(=O)CCn3nnc4ccccc43)CC2)[nH]n1	i
O=C(NCc1cc(=O)[nH]cn1)c1cccc2ccnn12	i
CSc1nnc(CC2CCN(C/C=C/c3ccco3)CC2)n1C	i
Cc1ccc(Cl)cc1N1CCN(C(=O)c2nc3ccccc3n(C)c2=O)CC1	i
Cc1ccc(CN2CCCN(CC(=O)Nc3cc(C)ccc3C)S2(=O)=O)cc1	i
O=C1CN(Cc2ccccc2Cl)S(=O)(=O)c2ccccc2N1Cc1ccc(Cl)cc1	i
SMILES	FECH inh
Cc1ccccc1OCC(=O)Nc1ccc(C)c(OCc2cc(=O)n3cccc(C)c3n2)c1	+
CCOc1ccc(Nc2nc(N3CCN(C)CC3)nc3c2cnn3-c2ccccc2)cc1	i
Cc1ccc(NCc2cc(=O)n3[nH]c(-c4ccccc4C)nc3n2)cc1Cl	i
Cc1cccc(CN2CCCN(CC(=O)Nc3ccc(C)c(C)c3)S2(=O)=O)c1	+
O=C(CCN1CCN(C(=O)C2CCCO2)CC1)Nc1nnc(C2CC2)s1 (centres undefined)	i
O=C(CCC(=O)N1CCc2cc(S(=O)(=O)Nc3cccc(Cl)c3)ccc21)N1CCCCCC1	i
COCCc1noc(CNC2CCSC2)n1 (centres undefined)	i
N[C@@H](C(=O)NCc1cccc(CN2CCCC2)c1)c1ccccc1	i
COc1ccccc1-n1nc(CC(C)C)nc1C(C)n1ccnc1 (centres undefined)	+
CCCc1cc(=O)n2[nH]c(CNc3cccc(Cl)c3C)nc2n1	+
CCOC(=O)CNS(=O)(=O)c1cc(N2C(=O)CCS2(=O)=O)ccc1C	+
Cc1cn(CC(=O)N2CCCC(N(C)CCc3ccccc3)C2)c(=O)[nH]c1=O (centres undefined)	i
COc1ccc(CNc2nc3nc(CNc4ccc(C)c(C)c4)cc(=O)n3[nH]2)cc1	i
COc1ccc(OC)c(NC(=O)CN2CCCN(Cc3ccc(C)cc3)S2(=O)=O)c1	i
Cc1ccc2nc(C)c(C(=O)NC3C=CS(=O)(=O)C3)cc2c1 (centres undefined)	i
O=C(CN1CCN(Cc2ccc(F)cc2Cl)S1(=O)=O)NCc1ccccc1Cl	+
Cc1cccc(-c2c(-c3ccccc3)ncn2CCN2CCOC2=O)c1C	i
CCc1ccc(NC(=O)CN2CCCN(Cc3ccc(Cl)cc3)S2(=O)=O)cc1	i
COCCNC(=O)C1(C)Cn2c(cc3ccsc32)C(=O)N1Cc1ccccc1C (centres undefined)	+
CC(C)c1ccc2c(c1)-c1ccccc1S(=O)(=O)N2CC(=O)NCc1ccncc1	+
